The supplement of paper PMC8728848
The sample as a whole holds a higher share of the strongest signals than the screen did.

Legend:
Assay in all cases: glycan array binding signal (z-score within array); higher = stronger binding
Details in all cases: glycan notation: IUPAC condensed, linker removed
Fuc(a1-2)Gal(b1-3)GalNAc = molecular target: Fuc(a1-2)Gal(b1-3)GalNAc
Summary of the method: (§1)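 Glycan array data came from 3228 arrays in the Consortium for Functional Glycomics database, and only arrays with an available protein sequence were kept. Glycan names were put into IUPAC-condensed notation, and columns mapping to the same glycan were averaged. The binding signal is a within-array Z-score, averaged across arrays of one protein sequence run at different concentrations or buffers and across linkers. A negative Z-score can be read as non-binding.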

[1] = molecular target: Fuc(a1-2)Gal(b1-3)GlcNAc(b1-3)[Fuc(a1-2)Gal(b1-3)GlcNAc(b1-6)]GalNAc
Summary of the method: as §1

[2] = molecular target: Fuc(a1-2)[Gal(a1-3)]Gal(b1-3)GlcNAc(b1-6)GalNAc
Summary of the method: as §1

[3] = molecular target: Fuc(a1-2)[Gal(a1-3)]Gal(b1-4)[Fuc(a1-3)]GlcNAc(b1-3)GalNAc
Summary of the method: as §1

[4] = molecular target: Fuc(a1-3)[Gal(b1-4)]GlcNAc
Summary of the method: as §1

[5] = molecular target: Fuc(a1-3)[Gal(b1-4)]GlcNAc(b1-6)GalNAc
Summary of the method: as §1

[6] = molecular target: Fuc(a1-3)[Gal(b1-4)]GlcNAc(b1-6)[Gal(b1-3)GlcNAc(b1-3)]Gal(b1-4)Glc
Summary of the method: as §1

[7] = molecular target: Fuc(a1-3)[Gal3S(b1-4)]GlcNAc6S
Summary of the method: as §1

Gal(a1-3)Gal(b1-4)Glc = molecular target: Gal(a1-3)Gal(b1-4)Glc
Summary of the method: as §1

[8] = molecular target: Gal(b1-3)GalNAc(b1-3)Gal(a1-4)Gal(b1-4)Glc
Summary of the method: as §1

[9] = molecular target: Gal(b1-3)[GlcNAc(b1-6)]GalNAc
Summary of the method: as §1

[10] = molecular target: Gal(b1-4)GlcNAc(b1-2)Man(a1-3)[GlcNAc(b1-4)][Gal(b1-4)GlcNAc(b1-2)Man(a1-6)]Man(b1-4)GlcNAc(b1-4)GlcNAc
Summary of the method: as §1

[11] = molecular target: Gal(b1-4)GlcNAc(b1-2)[Gal(b1-4)GlcNAc(b1-6)]Man(a1-6)[Gal(b1-4)GlcNAc(b1-2)Man(a1-3)]Man(b1-4)GlcNAc(b1-4)GlcNAc
Summary of the method: as §1

[12] = molecular target: Gal(b1-4)GlcNAc(b1-2)[Gal(b1-4)GlcNAc(b1-6)]Man(a1-6)[GlcNAc(b1-4)][Gal(b1-4)GlcNAc(b1-2)[Gal(b1-4)GlcNAc(b1-4)]Man(a1-3)]Man(b1-4)GlcNAc(b1-4)[Fuc(a1-6)]GlcNAc
Summary of the method: as §1

[13] = molecular target: Gal(b1-4)GlcNAc(b1-3)Gal(b1-4)GlcNAc(b1-2)Man(a1-3)[Gal(b1-4)GlcNAc(b1-3)Gal(b1-4)GlcNAc(b1-2)Man(a1-6)]Man(b1-4)GlcNAc(b1-4)[Fuc(a1-6)]GlcNAc
Summary of the method: as §1

[14] = molecular target: Gal(b1-4)GlcNAc(b1-3)Gal(b1-4)GlcNAc(b1-2)[Gal(b1-4)GlcNAc(b1-3)Gal(b1-4)GlcNAc(b1-6)]Man(a1-6)[Gal(b1-4)GlcNAc(b1-3)Gal(b1-4)GlcNAc(b1-2)Man(a1-3)]Man(b1-4)GlcNAc(b1-4)[Fuc(a1-6)]GlcNAc
Summary of the method: as §1

[15] = molecular target: Gal(b1-4)GlcNAc(b1-3)Gal(b1-4)GlcNAc(b1-3)Gal(b1-4)GlcNAc(b1-2)Man(a1-3)[Gal(b1-4)GlcNAc(b1-3)Gal(b1-4)GlcNAc(b1-3)Gal(b1-4)GlcNAc(b1-2)Man(a1-6)]Man(b1-4)GlcNAc(b1-4)GlcNAc
Summary of the method: as §1

[16] = molecular target: Gal(b1-4)GlcNAc(b1-3)Gal(b1-4)GlcNAc(b1-3)Gal(b1-4)GlcNAc(b1-2)[Gal(b1-4)GlcNAc(b1-3)Gal(b1-4)GlcNAc(b1-3)Gal(b1-4)GlcNAc(b1-6)]Man(a1-6)[Gal(b1-4)GlcNAc(b1-3)Gal(b1-4)GlcNAc(b1-3)Gal(b1-4)GlcNAc(b1-2)Man(a1-3)]Man(b1-4)GlcNAc(b1-4)[Fuc(a1-6)]GlcNAc
Summary of the method: as §1

[17] = molecular target: Gal(b1-4)GlcNAc(b1-3)Gal(b1-4)GlcNAc(b1-3)Gal(b1-4)GlcNAc(b1-3)Gal(b1-4)GlcNAc(b1-2)Man(a1-3)[Gal(b1-4)GlcNAc(b1-3)Gal(b1-4)GlcNAc(b1-3)Gal(b1-4)GlcNAc(b1-3)Gal(b1-4)GlcNAc(b1-2)Man(a1-6)]Man(b1-4)GlcNAc(b1-4)[Fuc(a1-6)]GlcNAc
Summary of the method: as §1

Gal3S6S(b1-4)GlcNAc6S = molecular target: Gal3S6S(b1-4)GlcNAc6S
Summary of the method: as §1

[18] = molecular target: GalNAc(a1-3)GalNAc(b1-3)Gal(a1-4)Gal(b1-4)GlcNAc
Summary of the method: as §1

GalNAc(b1-4)Gal(b1-4)Glc = molecular target: GalNAc(b1-4)Gal(b1-4)Glc
Summary of the method: as §1

GalNAc(b1-6)GalNAc = molecular target: GalNAc(b1-6)GalNAc
Summary of the method: as §1

[19] = molecular target: GlcNAc(a1-4)Gal(b1-4)GlcNAc(b1-3)Gal(b1-4)GlcNAc
Summary of the method: as §1

[20] = molecular target: GlcNAc(a1-4)Gal(b1-4)GlcNAc(b1-3)Gal(b1-4)[Fuc(a1-3)]GlcNAc(b1-3)Gal(b1-4)[Fuc(a1-3)]GlcNAc
Summary of the method: as §1

[21] = molecular target: GlcNAc(b1-3)Gal(b1-4)GlcNAc(b1-2)Man(a1-3)[GlcNAc(b1-3)Gal(b1-4)GlcNAc(b1-2)Man(a1-6)]Man(b1-4)GlcNAc(b1-4)GlcNAc
Summary of the method: as §1

[22] = molecular target: GlcNAc(b1-3)Gal(b1-4)GlcNAc(b1-3)Gal(b1-4)GlcNAc(b1-2)Man(a1-3)[GlcNAc(b1-3)Gal(b1-4)GlcNAc(b1-3)Gal(b1-4)GlcNAc(b1-2)Man(a1-6)]Man(b1-4)GlcNAc(b1-4)GlcNAc
Summary of the method: as §1

[23] = molecular target: GlcNAc(b1-3)Gal(b1-4)GlcNAc(b1-3)Gal(b1-4)GlcNAc(b1-2)[GlcNAc(b1-3)Gal(b1-4)GlcNAc(b1-3)Gal(b1-4)GlcNAc(b1-6)]Man(a1-6)[GlcNAc(b1-3)Gal(b1-4)GlcNAc(b1-3)Gal(b1-4)GlcNAc(b1-2)Man(a1-3)]Man(b1-4)GlcNAc(b1-4)[Fuc(a1-6)]GlcNAc
Summary of the method: as §1

[24] = molecular target: GlcNAc(b1-3)Gal(b1-4)GlcNAc(b1-3)Gal(b1-4)GlcNAc(b1-3)Gal(b1-4)GlcNAc(b1-2)Man(a1-3)[GlcNAc(b1-3)Gal(b1-4)GlcNAc(b1-3)Gal(b1-4)GlcNAc(b1-3)Gal(b1-4)GlcNAc(b1-2)Man(a1-6)]Man(b1-4)GlcNAc(b1-4)GlcNAc
Summary of the method: as §1

[25] = molecular target: GlcNAc(b1-3)Gal(b1-4)GlcNAc(b1-3)Gal(b1-4)GlcNAc(b1-3)Gal(b1-4)GlcNAc(b1-2)Man(a1-3)[GlcNAc(b1-3)Gal(b1-4)GlcNAc(b1-3)Gal(b1-4)GlcNAc(b1-3)Gal(b1-4)GlcNAc(b1-2)Man(a1-6)]Man(b1-4)GlcNAc(b1-4)[Fuc(a1-6)]GlcNAc
Summary of the method: as §1

B1: BIp1-His (Cryptococcus neoformans) (protein)
chain: MFTKIFVALFAATAVLSAPVESAEKRITHTGRATFYSPSVGIGACGWQNTDEELVVALNAPQYALNADHNCGQSVRITNEQNGNQEIAKVVDLCPGCNDGDLDMSPALFGALNNNDFDQGVFPISWNFLPRDDTSSSN
- glycan array binding signal (z-score) (Fuc(a1-2)Gal(b1-3)GalNAc): -0.387
- glycan array binding signal (z-score) [1]: -0.401
- glycan array binding signal (z-score) [2]: -0.487
- glycan array binding signal (z-score) [3]: 0.249
- glycan array binding signal (z-score) [4]: 0.066
- glycan array binding signal (z-score) [5]: -0.576
- glycan array binding signal (z-score) [6]: -0.013
- glycan array binding signal (z-score) [7]: -0.121
- glycan array binding signal (z-score) (Gal(a1-3)Gal(b1-4)Glc): -0.171
- glycan array binding signal (z-score) [8]: 0.446
- glycan array binding signal (z-score) [9]: 0.127
- glycan array binding signal (z-score) [10]: -0.105
- glycan array binding signal (z-score) [11]: 0.266
- glycan array binding signal (z-score) [12]: -0.02
- glycan array binding signal (z-score) [13]: 2.12
- glycan array binding signal (z-score) [14]: 0.623
- glycan array binding signal (z-score) [15]: 1.97
- glycan array binding signal (z-score) [16]: 3.26
- glycan array binding signal (z-score) [17]: 2.08
- glycan array binding signal (z-score) (Gal3S6S(b1-4)GlcNAc6S): 1.12
- glycan array binding signal (z-score) [18]: -0.181
- glycan array binding signal (z-score) (GalNAc(b1-4)Gal(b1-4)Glc): 0.482
- glycan array binding signal (z-score) (GalNAc(b1-6)GalNAc): -0.887
- glycan array binding signal (z-score) [19]: -0.297
- glycan array binding signal (z-score) [20]: 2.19
- glycan array binding signal (z-score) [21]: -0.301
- glycan array binding signal (z-score) [22]: 1.87
- glycan array binding signal (z-score) [23]: 2.23
- glycan array binding signal (z-score) [24]: 2.51
- glycan array binding signal (z-score) [25]: 3.44
